Results taken from PubChem BioAssay (NCATS).
Records with an inconclusive call do not appear. Unless noted, calls follow the shape of the dose curve; as a rule, active = well fitted curve in either direction with a large enough effect (not every such curve was filed as active); inconclusive = small, poorly fitted or top-dose-only effect, or another doubt; inactive = flat fitted curve, though single readings scatter.

Legend:
[1] = AP1 Signaling Pathway (AID 357); conditions: ME-180 AP-1-bla reporter, EGF-induced, beta-lactamase ratio, 5 h; at 17.2 µM (top of the series) unless noted;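 also: ME-180 reporter cells stimulated with EGF at its EC50 level; % is scaled to controls: 0 for no effect and ±100 for the full control effect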
Method in brief: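 AP-1-bla ME-180 cells, Opti-MEM + 0.5% dialyzed FBS, plated overnight 37 °C. Cpd titration + EC50 EGF, 5 h 37 °C. CCF4 2.5 h RT; ex 405, em 460/530 ratio → %activity, AC50.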

[2] = NFAT Signaling Pathway (AID 444); conditions: Jurkat NFAT-bla M1, carbachol, beta-lactamase ratio, 5 h; at 17.2 µM (top of the series) unless noted;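 also: carbachol stimulus at about its EC50 of 1 µM final; % is scaled to controls: 0 for no effect and ±100 for the full control effect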
Method in brief: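 Jurkat cells with NFAT-driven β-lactamase reporter and co-expressed M1 receptor, stimulated with carbachol (final 1 uM, ~EC50), compound titration, 5 h at 37 °C. CCF4 loaded 1 h at RT; 460/530 nm ratio gave %activity and AC50.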

[3] = Stat Signaling Pathway (AID 446); conditions: ME-180 (cervical carcinoma) SIE beta-lactamase reporter, IL-6 stimulated, 5 h; at 17.2 µM (top of the series) unless noted;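 also: ME-180 cervical cancer cells given 40 pM IL-6 alongside compound; SIE-controlled beta-lactamase reporter measured as 460/530 nm FRET emission ratio; % is scaled to controls: 0 for no effect and ±100 for the full control effect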
Method in brief: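 Normalization used AC90 stimulation (300 pM IL-6) and AC90 inhibition (125 nM pan-JAK inhibitor at 40 pM IL-6). The underlying signal is SIE-driven beta-lactamase in ME-180 cells after 5 h IL-6 exposure with compound.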

[4] = target: Glucocorticoid receptor (Homo sapiens) (UniProt P04150); test: GR-GFP Redistribution (AID 450;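 active = compounds whose dose series gives a full or clear partial fitted curve of increased nuclear translocation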; also: potency is read from the fitted curve at half-maximal effect)
Sequence of Glucocorticoid receptor (Homo sapiens) (P04150 whole entry, looked up): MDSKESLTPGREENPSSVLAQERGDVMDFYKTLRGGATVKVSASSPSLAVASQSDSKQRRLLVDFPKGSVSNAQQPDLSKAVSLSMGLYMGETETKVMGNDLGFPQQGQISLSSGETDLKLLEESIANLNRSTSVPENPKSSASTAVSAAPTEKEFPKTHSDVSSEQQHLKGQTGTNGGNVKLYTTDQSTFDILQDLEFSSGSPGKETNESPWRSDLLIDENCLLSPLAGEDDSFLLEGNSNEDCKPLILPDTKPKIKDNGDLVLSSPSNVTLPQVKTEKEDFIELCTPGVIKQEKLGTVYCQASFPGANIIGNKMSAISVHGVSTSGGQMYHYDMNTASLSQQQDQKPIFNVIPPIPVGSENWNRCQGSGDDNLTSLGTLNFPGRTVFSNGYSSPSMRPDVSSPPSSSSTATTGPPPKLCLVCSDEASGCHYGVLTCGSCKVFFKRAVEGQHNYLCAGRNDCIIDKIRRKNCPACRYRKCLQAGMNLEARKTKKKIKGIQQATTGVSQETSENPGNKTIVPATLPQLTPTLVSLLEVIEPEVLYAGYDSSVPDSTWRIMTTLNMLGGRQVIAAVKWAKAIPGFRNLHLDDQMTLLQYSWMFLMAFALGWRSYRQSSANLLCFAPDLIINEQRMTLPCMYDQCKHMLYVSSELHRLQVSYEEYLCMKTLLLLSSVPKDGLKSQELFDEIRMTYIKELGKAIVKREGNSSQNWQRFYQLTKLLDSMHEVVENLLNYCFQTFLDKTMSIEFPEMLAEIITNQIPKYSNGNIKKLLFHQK

COc1ccccc1C1C(C#N)=C(N)Oc2cc(C)n(Cc3ccccn3)c(=O)c21 (stereo not given)
inactive: activity change, negative = inhibition [1] -12.5% | activity change, negative = inhibition [2] -9.78% | activity, negative = inhibition [3] -1.34% | Potency [4] > 20.6 µM

CC(NC(=O)Nc1nccs1)(C(F)(F)F)C(F)(F)F
inactive: activity change, negative = inhibition [1] 4.62% | activity change, negative = inhibition [2] 15.9% | activity, negative = inhibition [3] 5.57% | Potency [4] > 20.6 µM

CCSc1nc(O)c(C2OC(=O)c3c2ccc(OC)c3OC)c(=O)n1-c1ccccc1 (stereo not given)
inactive: activity change, negative = inhibition [1] -10.9% | activity change, negative = inhibition [2] 4% | activity, negative = inhibition [3] -4.52% | Potency [4] > 20.6 µM

CN(CCOC(=O)c1ccc2c(c1)OCCO2)Cc1ccccc1
inactive: activity change, negative = inhibition [1] 17.7% | activity change, negative = inhibition [2] -3.33% | activity, negative = inhibition [3] -4.47% | Potency [4] > 20.6 µM

CN(C)CCOC(=O)Cc1ccc(Cl)cc1
inactive: activity change, negative = inhibition [1] 12% | activity change, negative = inhibition [2] -7.05% | activity, negative = inhibition [3] -4.76% | Potency [4] > 20.6 µM

Fc1ccccc1/C=N/n1cnnc1
inactive: activity change, negative = inhibition [1] 3.64% | activity change, negative = inhibition [2] 1.1% | activity, negative = inhibition [3] 2.69% | Potency [4] > 20.6 µM

COc1ccc(/C(O)=C2/C(=O)C(=O)N(CCN(C)C)C2c2ccccn2)cc1OC (stereo not given)
inactive: activity change, negative = inhibition [1] 4.92% | activity change, negative = inhibition [2] -3.03% | activity, negative = inhibition [3] -3.63% | Potency [4] > 20.6 µM

CCC(=O)OC1=C2C(=Nc3c(c(=O)n(C)c(=O)n3C)C2c2ccccc2)c2ccccc21 (stereo not given)
inactive: activity change, negative = inhibition [1] 8.9% | activity change, negative = inhibition [2] -4% | activity, negative = inhibition [3] 14.9% | Potency [4] > 20.6 µM

COc1cc(Cn2ccnc2)c(OC)cc1Cn1ccnc1
inactive: activity change, negative = inhibition [1] 5.72% | activity change, negative = inhibition [2] -19.5% | activity, negative = inhibition [3] 4.23% | Potency [4] > 20.6 µM

CCCSc1nc(O)c(C2OC(=O)c3c2ccc(OC)c3OC)c(=O)n1C (stereo not given)
inactive: activity change, negative = inhibition [1] 17.4% | activity change, negative = inhibition [2] -4.09% | activity, negative = inhibition [3] 3.93% | Potency [4] > 20.6 µM

CCOC(=O)CC1=NC(=O)CS1
inactive: activity change, negative = inhibition [1] 2.69% | activity change, negative = inhibition [2] 0.359% | activity, negative = inhibition [3] 4.4% | Potency [4] > 20.6 µM

CCCCCOc1ccccc1C(=O)NCCCC(=O)O
inactive: activity change, negative = inhibition [1] 2.16% | activity change, negative = inhibition [2] -1.98% | activity, negative = inhibition [3] 1.72% | Potency [4] > 20.6 µM

Cc1cc(-c2ccc(F)cc2)nc2cc(C(N)=O)nn12
inactive: activity change, negative = inhibition [1] -15.1% | activity change, negative = inhibition [2] -2.99% | activity, negative = inhibition [3] -7.09% | Potency [4] > 20.6 µM

COc1cc(C2NC(=O)NC(C)=C2C(=O)Nc2cccc(C)c2C)cc(OC)c1OC (stereo not given)
inactive: activity change, negative = inhibition [1] 2.82% | activity change, negative = inhibition [2] 10.2% | activity, negative = inhibition [3] -2.31% | Potency [4] > 20.6 µM

CCCCCCOC(=O)CCn1[nH]c(=O)c2ccccc2c1=O
inactive: activity change, negative = inhibition [1] 13% | activity change, negative = inhibition [2] 7.42% | activity, negative = inhibition [3] -5.61% | Potency [4] > 20.6 µM

COc1cccc(-c2nn3c(-c4ccco4)nnc3s2)c1
inactive: activity change, negative = inhibition [1] -16% | activity change, negative = inhibition [2] 2.73% | activity, negative = inhibition [3] 6.95% | Potency [4] > 20.6 µM

c1ccc(-n2ncc3c(NCC4CCCO4)ncnc32)cc1 (stereo not given)
inactive: activity change, negative = inhibition [1] -4.47% | activity change, negative = inhibition [2] -15.8% | activity, negative = inhibition [3] 2.07% | Potency [4] > 20.6 µM

COc1ccc(/C(O)=C2/C(=O)C(=O)N(CCCN(C)C)C2c2ccccc2)cc1Cl (stereo not given)
inactive: activity change, negative = inhibition [1] 8.68% | activity change, negative = inhibition [2] -3.88% | activity, negative = inhibition [3] 12.1% | Potency [4] > 20.6 µM

CCc1nc2c(sc3nc(N4CCOCC4)c4c(c32)CC(C)(C)OC4)c(=O)o1
inactive: activity change, negative = inhibition [1] 3.92% | activity change, negative = inhibition [2] -0.695% | activity, negative = inhibition [3] -6.95% | Potency [4] > 20.6 µM

COc1ccc(CC(=O)n2c(CC#N)nc3ccccc32)cc1OC
inactive: activity change, negative = inhibition [1] -7.74% | activity change, negative = inhibition [2] 10.4% | activity, negative = inhibition [3] -5.7% | Potency [4] > 20.6 µM

Cc1cn2c(-c3ccncc3)nnc2s1
inactive: activity change, negative = inhibition [1] -4.06% | activity change, negative = inhibition [2] 1.86% | activity, negative = inhibition [3] -2.66% | Potency [4] > 20.6 µM

Cc1c(=O)n(OCc2c(F)cccc2F)c2ccccc2[n+]1[O-]
inactive: activity change, negative = inhibition [1] -5.17% | activity change, negative = inhibition [2] -0.573% | activity, negative = inhibition [3] 2.13% | Potency [4] > 20.6 µM

Cc1ccc(C(=O)/C=C/Nc2ccccn2)cc1
inactive: activity change, negative = inhibition [1] 11% | activity change, negative = inhibition [2] 23.5% | activity, negative = inhibition [3] -4.63% | Potency [4] > 20.6 µM

O=P(Cc1nnco1)(c1ccccc1)c1ccccc1
inactive: activity change, negative = inhibition [1] -8.6% | activity change, negative = inhibition [2] -9.88% | activity, negative = inhibition [3] -0.63% | Potency [4] > 20.6 µM

Cc1ccc(C(=O)C2C(c3cccs3)NC(=O)NC2(O)C(F)(F)F)cc1 (stereo not given)
inactive: activity change, negative = inhibition [1] 1.39% | activity change, negative = inhibition [2] 8.36% | activity, negative = inhibition [3] 0.646% | Potency [4] > 20.6 µM
